# About 13,000 (27%) of roughly 48,000 compounds showed an effect of 50% or more. Some of the results follow.
# System: Wolbachia pipientis
# Test: Anti-Wolbachia Cell-Based Screen
# Assay type: functional
# Set-up: scale not given: in the data most compounds retested in dose-response had high values
# Details: 5 µM
row,Compound,Percent Effect [%]
1,CC(=O)N1N=C(c2ccccc2)OC1C(=O)NCCc1cccc(F)c1 (configuration not stated),137.5
2,Cc1cc(C(=O)NCc2ccc(F)cc2)c2c(C3CCCN3)noc2n1 (configuration not stated),101.4
3,O=C(CNc1ccc(F)cc1OCC(F)(F)F)NCc1ccco1,-21.13
4,Cn1ncc(NC(=O)Cn2cc(-c3ccc(F)cn3)cn2)n1,2.479
5,CCCN1Cc2ccccc2CC1C(=O)NC (configuration not stated),-1.794
6,Cc1cnn(C2CCCN(C(=O)CCc3c(C)noc3C)C2)c1 (configuration not stated),114.5
7,O=C(O)C(c1ccc2c(c1)OCCO2)N1CCC(N2CCOCC2)CC1 (configuration not stated),10.3
8,CCc1nc(CN2CCN(C(=O)C3CCCCC3)CC2)cs1,4.149
9,CCCn1ccnc1CN1C[C@@H](NC(C)=O)[C@H](c2ccc(OC)cc2)C1,-11.71
10,CC(C)c1nc(C2CCCN2c2cnc3cc(F)c(F)cc3n2)no1 (configuration not stated),4.6
11,CCN1CCC2(CC1)CC(COC)N(Cc1csc(C)n1)C2.O=C(O)C(F)(F)F.O=C(O)C(F)(F)F (configuration not stated),21.22
12,CN(C)c1cc(C(=O)N2CCCC(n3cccn3)C2)ccn1 (configuration not stated),-2.177
13,Cc1nc(CNC(=O)C(C)(C)c2ccc(F)cc2)no1,7.656
14,Cc1cc(CN(C)C(=O)c2ccnc(N(C)C)c2)no1,-7.552
15,O=C(O)CCn1ccc2c(nnc3c(-c4ccc(F)cc4)cnn32)c1=O,102.5
16,C/C=C(\C)CN1C[C@H](NC(=O)CCOC)[C@@H](c2ccc(C)o2)C1,82.28
17,CCNc1cc2c(nn1)CCN(C(=O)Cc1noc3ccccc13)C2,2.376
18,CC(C)(C)CC(=O)N1CC[C@@H]2[C@H](CC1)N(S(C)(=O)=O)CCS2(=O)=O,-4.617
19,c1cncc(-c2noc(CNc3ncnc4c3CCNCC4)n2)c1,1.079
20,c1ccc(OCc2noc(CN3CCN(C4CCCC4)CC3)n2)cc1,4.136
21,CC(C)Cc1cc(CNC(=O)c2ccccc2C2CCNC2)no1 (configuration not stated),0.6659
22,CC(C)C(=O)N1CCC(CNc2nc(C(C)C)nc3c2cnn3C)CC1,-5.658
